Shown are actives, neighbours in structure and some others; about 2.5% of the full set was active somewhere.
ASK1 inh: ASK1 kinase inhibitors, primary screen, biochemical, AlphaScreen | Mitogen-activated protein kinase kinase kinase 5 (Homo sapiens), Q99683 | AlphaScreen MKK6 phosphorylation by ASK1, luminescence | inhibition, % at 7.44 µM | 22,000 tested, 0.99% active | AID 1159602, 2016; in the data active = inhibition above about 35%;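 also: 0% = median of compound wells and 100% = no enzyme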
ULK1 inh: ULK1 kinase inhibitors, primary screen, biochemical, AlphaScreen. Serine/threonine-protein kinase ULK1 (Homo sapiens), O75385. AlphaScreen Atg13 phosphorylation by ULK1, luminescence. inhibition, % at 5.96 µM. 30,000 tested, 1.9% active. AID 1259251, 2017; in the data active = inhibition above about 43%;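 also: 0% = median of compound wells and 100% = no enzyme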
AlphaScreen intf: AlphaScreen signal interference by compounds, dose response, artefact control for ASK1 inhibitor project, biochemical, TruHits beads; shares compounds with ASK1 inh; signal interference counterscreen; IC50, µM; 220 tested, 20% active; AID 1159604, 2016;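 active = IC50 of 10 µM or lower in the counterscreen; inactive = IC50 above 10 µM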;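 also: loss of AlphaScreen light from TruHits beads alone with no ASK1 enzyme present; potency of signal reduction so a low IC50 flags an assay artifact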
The depositor's hits bear a star; ! = repeats disagree.

Screening COc1cc(N2CCOCC2)ccc1Nc1cc(Nc2ccccc2-c2ncccn2)c(C(F)(F)F)cn1 returned ASK1 inh 6.9 and ULK1 inh 8.6.
For COc1cc(Nc2ncnc3c2nc(N2CCc4ccccc4C2)n3C(C)C)cc(OC)c1OC the results were ASK1 inh 15.0 and ULK1 inh -7.3.
`CC(C)C[C@H](O)C(=O)N1CCC(C(=O)Nc2ccc3[nH]ncc3c2)CC1` gave ASK1 inh -9.9 and ULK1 inh 2.3.
Screening c1cc(-n2cnc3c(Nc4ccc(N5CCOCC5)cc4)nc(NCc4ccc5c(c4)OCO5)nc32)cs1 returned ASK1 inh 40.8*, ULK1 inh 10.2 and AlphaScreen intf >19.9.
Cc1cnc(NC2CCC(O)CC2)nc1NCCN1CCOCC1 (configuration not stated) was read as ASK1 inh -1.9 and ULK1 inh 5.0.
For c1ccc(CNc2ccnc(Nc3ccc(N4CCOCC4)cc3)n2)cc1 the results were ASK1 inh 23.0 and ULK1 inh 8.7.
For COc1ccc(-c2cncc3ccc(C(=O)NCc4ccccc4)nc23)cc1 the results were ULK1 inh 25.7.
O=C1CCCN1CCCNc1nc(Nc2ccc(-n3ccnc3)cc2)nc2c1ncn2-c1ccsc1 was read as ASK1 inh 47.2*, ULK1 inh 25.3 and AlphaScreen intf >19.9.
Screening Cn1c(Nc2nc3ccc(C(=O)NCCN4CCOCC4)cc3s2)nc2ccccc21 returned ASK1 inh 10.1 and ULK1 inh -1.8.
For CC(=O)Nc1ccc(Nc2cc(C)nc(Nc3ccc(C(F)(F)F)cc3)n2)cc1 the results were ASK1 inh 28.3 and ULK1 inh -34.3.
Screening O=c1c(-c2ccc(O)cc2)coc2cc(O)cc(O)c12 returned ULK1 inh -2.5.
For O=C(Cc1cn(-c2ccc(Nc3ccc(N4CCOCC4)cc3)nn2)c2ccccc12)Nc1ccccc1 the results were ASK1 inh 13.4 and ULK1 inh 9.8.
Screening Cc1ccc(-c2cccc3cnc(Nc4ccc(-n5cnc(C)n5)cc4)nc23)cn1 returned ASK1 inh 39.1*, ULK1 inh 19.8 and AlphaScreen intf >19.2.
CC(C)n1cnc2c(Nc3ccc(N4CCOCC4)cc3)nc(Nc3ncccn3)nc21 was read as ASK1 inh -12.8 and ULK1 inh 15.8.
Screening COc1ccc(CCNc2cc(NCc3cccnc3)ncn2)cc1 returned ASK1 inh -11.7 and ULK1 inh -2.0.
`COc1ccc(Nc2nc(NCc3cccc(C(F)(F)F)c3)c3cc(OC)c(OC)cc3n2)cc1` gave ASK1 inh 2.1 and ULK1 inh -26.4.
For CCOC(=O)C(C)(N)Cc1ccc(O)c(O)c1 (configuration not stated) the results were ULK1 inh -13.3.
For COc1ccc(-c2nc(Nc3ccc(NC(C)=O)cc3)c3[nH]cnc3n2)cc1 the results were ASK1 inh -5.3 and ULK1 inh -110.0.
`O=C(c1ccc(Nc2ccc3[nH]ncc3c2)nc1)N1CCOCC1` gave ASK1 inh -9.4 and ULK1 inh -1.6.
c1ccc(CCn2nc(-c3ccnc(Nc4ccc(N5CCOCC5)cc4)c3)cc2Nc2ccccc2)cc1 was read as ASK1 inh 56.2*, ULK1 inh -12.5 and AlphaScreen intf >19.2.
`COc1cc(N2CCOCC2)ccc1Nc1ncc(Cl)c(Nc2ccccc2C(=O)NC2CC2)n1` gave ASK1 inh -3.4 and ULK1 inh 12.3.
For COc1cc(N2CCOCC2)ccc1Nc1cc(-c2cnn(C)c2)c(Cl)cn1 the results were ASK1 inh -12.4 and ULK1 inh 3.4.
For c1cc(-n2cnc3c(NC4CC4)nc(Nc4ccc(N5CCOCC5)cc4)nc32)cs1 the results were ASK1 inh 42.7*, ULK1 inh 24.8 and AlphaScreen intf >20.1.
COc1cc(Nc2nc(-c3ccc(C(N)=O)cc3)ncc2C)cc(OC)c1OC was read as ASK1 inh 61.3*, ULK1 inh 54.6* and AlphaScreen intf >19.4.
`CC(=O)Nc1ccc(Nc2nc(-c3cccc(C(C)=O)c3)nc3c2ncn3C(C)C)cc1` gave ASK1 inh 18.5 and ULK1 inh 33.6.
For COc1cc2nc(Nc3nc4ccccc4n3C)nc(Nc3ccc(N4CCOCC4)cc3)c2cc1OC the results were ASK1 inh 67.4*, ULK1 inh -12.6 and AlphaScreen intf inactive.
Screening CCCNc1nc(Nc2ccc(N3CCOCC3)cc2)nc2c1ncn2Cc1ccc(C(F)(F)F)cc1 returned ASK1 inh 40.2*, ULK1 inh -2.5 and AlphaScreen intf inactive.
c1ccc(CCn2ncc(-c3ccnc(Nc4ccc(N5CCOCC5)cc4)c3)c2Nc2ccccc2)cc1 was read as ASK1 inh 40.8*, ULK1 inh 17.7 and AlphaScreen intf >19.2.
Cc1nc(C)n(-c2ccc(Nc3nccc(-c4cccc(-n5ccnc5)c4)n3)cc2)n1 was read as ASK1 inh -72.4 and ULK1 inh -91.8.
`CC(C)n1cnc2c(NCCOc3ccccc3)nc(Nc3ccc(-n4ccnc4)cc3)nc21` gave ASK1 inh 27.0 and ULK1 inh -2.4.
`CC(=O)c1cccc(NCN2C(=O)CSC2=O)c1` gave ULK1 inh -5.4.
`Cc1cc(Nc2ccc3c(c2)OCO3)nc(N2CCN(Cc3ccc4c(c3)OCO4)CC2)n1` gave ASK1 inh 36.5*, ULK1 inh 0.8 and AlphaScreen intf inactive.
For c1cc(N2CCOCC2)ccc1Nc1nc(NCCN2CCOCC2)nc2c1ncn2C1CCCCC1 the results were ASK1 inh -34.8 and ULK1 inh 54.7*.
`c1ccc(-c2cc(NC3CC3)ncn2)cc1` gave ASK1 inh -3.3 and ULK1 inh 1.8.
For Cc1ncn(-c2ccc(Nc3nccc(N4CCCC(C(=O)O)C4)n3)cc2)n1 (configuration not stated) the results were ASK1 inh -11.7 and ULK1 inh 0.5.
`Cc1ncn(-c2ccc(Nc3ncc4cccc(-c5ccnc6ccccc56)c4n3)cc2)n1` gave ASK1 inh 14.1 and ULK1 inh 2.9.
Screening Cc1cnc(Nc2nc3ccccc3n2C)nc1Nc1ccc(N2CCOCC2)cc1 returned ASK1 inh 38.6*, ULK1 inh 30.2 and AlphaScreen intf >21.8.
For Cc1nc(C)n(-c2ccc(Nc3nccc(-c4cccc(-n5nccn5)c4)n3)cc2)n1 the results were ASK1 inh 39.2*, ULK1 inh -15.3 and AlphaScreen intf >19.2.
For CC(C)N(CCNc1nc(NCCN2CCOCC2)nc2c1ncn2-c1ccccc1)C(C)C the results were ASK1 inh -1.2 and ULK1 inh -4.1.
For Cc1cc(NCCc2ccc(O)cc2)nc(N2CCC(N3CCOCC3)CC2)n1 the results were ASK1 inh -3.1 and ULK1 inh 26.9.
Screening COc1cc2nc(Nc3nc4ccccc4n3C)nc(Nc3ccc(NC(C)=O)cc3)c2cc1OC returned ASK1 inh 72.4*, ULK1 inh -52.5 and AlphaScreen intf 9.71*.
For Cc1noc(C)c1-c1cc(NCCCN2CCCC2=O)nc(N)n1 the results were ASK1 inh -8.0 and ULK1 inh 12.6.
